# Reference: paper PMC7862700, “An all-to-all approach to the identification of sequence-specific readers for epigenetic DNA modifications on cytosine”
# How the values were obtained:
# Assay in all cases: DAPPL (digital affinity profiling via proximity ligation, sequencing); 10 mM Tris-HCl pH 7.5, 50 mM NaCl, 1 mM DTT, 4% glycerol, room temperature, 30 min; GST-TFs on glutathione beads, 16-mer random dsDNA library, 0.1% formaldehyde crosslink after washing; high values mean tight binding
# Conditions in all cases: protein: recombinant; tags: N-terminal GST; dsDNA, one strand shown
# FLI1 = target: T1, FLI1 (Homo sapiens, UniProt Q01543 1-452)
# T1 sequence: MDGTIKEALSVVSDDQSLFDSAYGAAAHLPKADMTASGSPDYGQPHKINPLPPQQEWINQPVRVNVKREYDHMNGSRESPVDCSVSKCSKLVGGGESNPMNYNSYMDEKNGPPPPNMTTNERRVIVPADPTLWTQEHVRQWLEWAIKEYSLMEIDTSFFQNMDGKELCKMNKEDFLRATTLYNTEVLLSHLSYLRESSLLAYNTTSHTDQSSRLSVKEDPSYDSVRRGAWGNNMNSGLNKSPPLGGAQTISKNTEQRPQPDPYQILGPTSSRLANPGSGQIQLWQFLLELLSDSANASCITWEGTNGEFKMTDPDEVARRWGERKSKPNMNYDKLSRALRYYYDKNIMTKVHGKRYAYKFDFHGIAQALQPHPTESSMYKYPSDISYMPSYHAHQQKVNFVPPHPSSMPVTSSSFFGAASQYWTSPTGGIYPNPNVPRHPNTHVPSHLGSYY
# How it was run: (§1)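 A tag-only sample was pooled with DNA-barcoded human transcription factors that had been expressed in yeast as GST fusions and captured on glutathione beads. The pools were incubated for 30 min at room temperature with 200 nmole of a random double-stranded 16-mer DNA library in Tris/NaCl/DTT/glycerol buffer, then washed, crosslinked with 0.1% formaldehyde, proximity-ligated (BsaI/T4 ligase, 1 h, 37 °C), PCR-amplified and sequenced on an Illumina NextSeq500. Binding signal is each hexamer's read frequency for a factor divided by its frequency for the tag-only sample.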
# ELK1 = target: T2, ELK1 (Homo sapiens, UniProt P19419 1-428)
# T2 sequence: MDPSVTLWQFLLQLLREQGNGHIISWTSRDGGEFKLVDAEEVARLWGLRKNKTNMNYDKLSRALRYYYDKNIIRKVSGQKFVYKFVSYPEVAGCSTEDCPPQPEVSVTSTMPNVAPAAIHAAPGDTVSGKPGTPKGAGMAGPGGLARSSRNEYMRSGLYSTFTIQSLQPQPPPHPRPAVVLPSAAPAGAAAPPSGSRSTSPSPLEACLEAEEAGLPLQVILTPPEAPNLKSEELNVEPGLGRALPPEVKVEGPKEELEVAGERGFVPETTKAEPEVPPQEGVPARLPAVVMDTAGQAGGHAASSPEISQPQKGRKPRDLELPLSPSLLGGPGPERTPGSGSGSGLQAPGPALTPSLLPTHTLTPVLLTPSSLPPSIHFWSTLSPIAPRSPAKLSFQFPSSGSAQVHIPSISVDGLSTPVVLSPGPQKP
# How it was run: as §1
# GABPA = target: T3, GABPA (Homo sapiens, UniProt Q06546 1-454)
# T3 sequence: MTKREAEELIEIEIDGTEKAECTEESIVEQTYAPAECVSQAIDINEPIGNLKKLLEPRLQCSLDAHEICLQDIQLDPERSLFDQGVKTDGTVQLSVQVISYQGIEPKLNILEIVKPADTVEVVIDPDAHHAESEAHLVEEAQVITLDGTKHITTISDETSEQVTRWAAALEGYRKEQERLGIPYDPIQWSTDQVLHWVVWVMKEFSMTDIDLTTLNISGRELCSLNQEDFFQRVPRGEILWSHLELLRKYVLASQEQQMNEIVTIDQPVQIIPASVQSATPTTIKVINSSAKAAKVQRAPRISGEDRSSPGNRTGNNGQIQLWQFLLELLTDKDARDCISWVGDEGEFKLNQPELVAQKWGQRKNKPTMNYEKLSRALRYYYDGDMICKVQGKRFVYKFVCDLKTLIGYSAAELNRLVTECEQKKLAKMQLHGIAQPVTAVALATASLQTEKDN
# How it was run: as §1
# ERG = target: T4, ERG (Homo sapiens, UniProt P11308 1-479)
# T4 sequence: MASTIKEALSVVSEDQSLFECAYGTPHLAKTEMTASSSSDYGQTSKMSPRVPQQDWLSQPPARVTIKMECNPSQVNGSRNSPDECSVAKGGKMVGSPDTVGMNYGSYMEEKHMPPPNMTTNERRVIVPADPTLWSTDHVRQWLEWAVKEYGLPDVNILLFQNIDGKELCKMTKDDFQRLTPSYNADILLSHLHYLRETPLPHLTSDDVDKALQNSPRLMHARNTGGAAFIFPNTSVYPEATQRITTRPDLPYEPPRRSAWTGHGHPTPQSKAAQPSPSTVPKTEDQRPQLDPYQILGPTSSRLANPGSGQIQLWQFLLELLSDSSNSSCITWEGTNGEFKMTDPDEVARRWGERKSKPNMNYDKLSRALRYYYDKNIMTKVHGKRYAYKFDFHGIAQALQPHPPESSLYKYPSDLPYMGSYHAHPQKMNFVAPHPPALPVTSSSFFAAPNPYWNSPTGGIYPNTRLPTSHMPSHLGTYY
# How it was run: as §1
# ELF1 = ELF1 (Homo sapiens, UniProt P32519 1-619)
# Sequence of ELF1 (P32519 whole entry): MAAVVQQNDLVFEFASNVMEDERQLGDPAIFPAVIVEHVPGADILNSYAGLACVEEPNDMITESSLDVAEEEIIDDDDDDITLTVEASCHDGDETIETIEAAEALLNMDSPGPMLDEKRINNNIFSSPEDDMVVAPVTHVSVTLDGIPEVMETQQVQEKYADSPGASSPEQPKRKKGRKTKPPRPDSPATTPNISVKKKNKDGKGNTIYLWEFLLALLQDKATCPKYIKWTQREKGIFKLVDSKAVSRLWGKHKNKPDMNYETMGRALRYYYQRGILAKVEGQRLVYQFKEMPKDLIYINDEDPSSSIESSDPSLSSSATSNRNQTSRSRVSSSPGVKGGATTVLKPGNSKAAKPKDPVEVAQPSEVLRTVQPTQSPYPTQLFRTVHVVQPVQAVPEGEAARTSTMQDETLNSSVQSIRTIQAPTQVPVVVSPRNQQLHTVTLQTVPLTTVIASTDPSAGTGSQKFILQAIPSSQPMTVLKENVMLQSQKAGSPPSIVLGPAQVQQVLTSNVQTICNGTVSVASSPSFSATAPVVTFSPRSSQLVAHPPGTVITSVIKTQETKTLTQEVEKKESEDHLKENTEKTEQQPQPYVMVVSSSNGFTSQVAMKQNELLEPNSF
# How it was run: as §1
# EHF = target: T5, EHF (Homo sapiens, UniProt Q9NZC4 1-300)
# T5 sequence: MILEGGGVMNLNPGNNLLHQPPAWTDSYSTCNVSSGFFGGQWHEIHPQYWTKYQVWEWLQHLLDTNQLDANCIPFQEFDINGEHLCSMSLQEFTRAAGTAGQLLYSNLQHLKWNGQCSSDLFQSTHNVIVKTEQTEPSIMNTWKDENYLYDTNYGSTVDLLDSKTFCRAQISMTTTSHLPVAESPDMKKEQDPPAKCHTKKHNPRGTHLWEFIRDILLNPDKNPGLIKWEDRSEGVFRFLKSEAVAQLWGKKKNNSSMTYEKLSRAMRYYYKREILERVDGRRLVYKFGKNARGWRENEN
# How it was run: as §1
# SPI1 = SPI1 (Homo sapiens, UniProt P17947 1-270)
# How it was run: as §1
# SPIB = SPIB (Homo sapiens, UniProt Q01892 1-262)
# Sequence of SPIB (Q01892 whole entry): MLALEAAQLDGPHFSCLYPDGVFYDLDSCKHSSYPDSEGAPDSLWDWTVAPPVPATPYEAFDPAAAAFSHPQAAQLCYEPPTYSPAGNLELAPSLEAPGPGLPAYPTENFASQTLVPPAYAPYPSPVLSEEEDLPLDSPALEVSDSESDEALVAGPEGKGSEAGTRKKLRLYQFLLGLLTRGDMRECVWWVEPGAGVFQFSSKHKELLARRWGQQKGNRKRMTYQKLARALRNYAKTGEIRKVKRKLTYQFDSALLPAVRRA
# How it was run: as §1
# ELK3 = target: T6, ELK3 (Homo sapiens, UniProt P41970 1-407)
# T6 sequence: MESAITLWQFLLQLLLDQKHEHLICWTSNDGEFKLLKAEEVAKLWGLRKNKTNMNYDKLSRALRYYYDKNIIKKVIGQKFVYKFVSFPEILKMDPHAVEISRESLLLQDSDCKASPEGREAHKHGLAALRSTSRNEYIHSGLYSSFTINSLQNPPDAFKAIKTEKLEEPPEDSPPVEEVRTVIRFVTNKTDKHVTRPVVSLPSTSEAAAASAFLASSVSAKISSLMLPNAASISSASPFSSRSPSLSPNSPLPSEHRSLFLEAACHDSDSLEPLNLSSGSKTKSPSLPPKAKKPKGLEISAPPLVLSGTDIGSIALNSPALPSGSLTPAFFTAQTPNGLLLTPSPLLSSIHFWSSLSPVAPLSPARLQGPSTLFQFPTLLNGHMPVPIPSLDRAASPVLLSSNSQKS
# How it was run: as §1
sequence,measurement,setting,value
CATCCT,binding signal,FLI1,"1.68 fold enrichment (6-mer frequency, TF over GST control)"
same,binding signal,ELK1,"1.65 fold enrichment (6-mer frequency, TF over GST control)"
same,binding signal,GABPA,"1.51 fold enrichment (6-mer frequency, TF over GST control)"
same,binding signal,ERG,"1.75 fold enrichment (6-mer frequency, TF over GST control)"
same,binding signal,ELF1,"1.64 fold enrichment (6-mer frequency, TF over GST control)"
same,binding signal,EHF,"1.62 fold enrichment (6-mer frequency, TF over GST control)"
same,binding signal,SPI1,"1.59 fold enrichment (6-mer frequency, TF over GST control)"
same,binding signal,SPIB,"1.7 fold enrichment (6-mer frequency, TF over GST control)"
same,binding signal,ELK3,"1.68 fold enrichment (6-mer frequency, TF over GST control)"
